# HTT ATP protect = qHTS Multiplex Assay to Identify Dual Action Probes in a Cell Model of Huntington: Cytoprotection (ATP); PC12 HTT-Q103 induced, cytoprotection, ATP luminescence, 40 h; Potency, µM (series often up to 56.4 µM), without a hit: cytoprotection (ATP increase), usual class: activators; AID 1471, 2008; hit rate 0.14% among 230,000; further: % of control where 0% means no effect; nearly all actives have a fitted effect of over 45% in size
#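 Huntington model: PC12 line, ecdysone-inducible HTTQ103 exon1–GFP, tebufenozide 100 nM. Test articles in a dose series. Endpoint luminescence from cellular ATP.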
# HttQ103 aggreg = qHTS Multiplex Assay to Identify Dual Action Probes in a Cell Model of Huntington: Aggregate Formation (GFP). Potency, µM (top dose mostly 46.1 µM), for inactives: top-dose activity change, negative = inhibition, usual class: inhibitors. hit rate 1.1% among 220,000. PC12 HttQ103-GFP aggregates, Acumen cytometry, 40 h; further: on the % scale 0 is the no-effect control and ±100 the full control effect; nearly all actives have a fitted effect of over 60% in size
#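 PC12 cells stably carrying ecdysone-inducible HTT exon 1 Q103–GFP were induced with tebufenozide (100 nM final) and treated with library compounds in titration. GFP aggregates in lysates were counted by laser scanning cytometry.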
# Tau FP inhib = qHTS for Inhibitors of Tau Fibril Formation, Fluorescence Polarization; K18 P301L tau heparin fibrillization, Alexa594 FP, 6 h; Potency, µM (doses to about 57.7 µM), for inactives: top-dose activity, negative = inhibition, usual class: inhibitors; hit rate 0.39% among 280,000; further: on the % scale 0 is the no-effect control and ±100 the full control effect; nearly all actives have a fitted effect of over 55% in size
# Target sequence (P10636 561-689 P618L limits assumed): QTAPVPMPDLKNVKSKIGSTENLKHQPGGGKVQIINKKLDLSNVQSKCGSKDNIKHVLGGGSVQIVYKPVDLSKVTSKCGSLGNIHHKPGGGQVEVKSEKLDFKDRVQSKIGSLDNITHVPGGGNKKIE
#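 Human tau K18 […] P301L fragment, 15 uM unlabeled plus 0.24 uM Alexa 594-labeled tau (final), with compound and 20 uM heparin in 100 mM sodium acetate pH 7; 6 hr at 37 C, then Alexa 594 FP read.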
# Tau fluor cs = Counterscreen qHTS for Inhibitors of Tau Fibril Formation, Fluorescence Polarization | AID 1463, 2008 | hit rate 0.93% among 280,000 | tau K18 P301L Alexa594 fluorescence, heparin fibrillization | Potency, µM (doses to about 57.7 µM), inactives show at the top dose activity change, negative = decrease; further: on the % scale 0 is the no-effect control and ±100 the full control effect; nearly all actives have a fitted effect of over 55% in size
#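 Human tau K18 P301L (15 uM unlabeled, 0.24 uM Alexa 594-labeled) in 100 mM sodium acetate pH 7 with 20 uM heparin, 6 hr at 37 C. ThT 30 uM added, 1 hr ambient; Alexa 594 FP and total fluorescence read at 555/632 nm.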
# Tau ThT inhib = qHTS for Inhibitors of Tau Fibril Formation, Thioflavin T Binding; Microtubule-associated protein tau (Homo sapiens), P10636; recombinant tau K18 P301L (four-repeat tau fragment), heparin-induced fibrillization, ThT fluorescence; Potency, µM (doses to about 57.4 µM), for the others: at the highest dose activity, negative = inhibition, usual class: inhibitors; hit rate 2.1% among 270,000; further: on the % scale 0 is the no-effect control and ±100 the full control effect; nearly all actives have a fitted effect of over 55% in size
#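 Heparin-induced (20 uM) aggregation of recombinant human K18 P301L tau, 15 uM unlabeled with 0.24 uM labeled, pH 7 acetate buffer, 6 hr at 37 C with compound. Fibrils quantified by 30 uM ThT fluorescence after 1 hr ambient incubation.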
# Active calls of the source: *; ? = inconclusive; · = no result shown; [ ] = remark or other dose. Shown are actives, neighbours in structure and some others; about 3.7% of the full set was active somewhere. The call rests on the fitted dose curve; in most records, active means well fitted curve in the direction sought with a large enough effect; inconclusive means small, poorly fitted or top-dose-only effect, or another doubt; inactive means no such curve, though single readings can be large; an effect the other way counts as inactive or inconclusive. Potency means the concentration at half of the fitted maximal effect.
SMILES,HTT ATP protect,HttQ103 aggreg,Tau FP inhib,Tau fluor cs,Tau ThT inhib
CC1=NN(c2nc(-c3ccc(C)cc3)cs2)C(=O)C1N=Nc1cccc(O)c1 (stereo not given),13%[10 µM],19%,-16%,?,1.8µM*
COc1ccc(/C=C(/C(=O)c2cccs2)N2C=CC=CC2=C(C#N)C#N)cc1,5%[10 µM],22%[9.22 µM],?,-29%,28µM*
CNC(=O)C1C(=S)NC(N)=C(C#N)C1c1ccccc1 (stereo not given),-118%,-5%[1.84 µM],16µM*,-28%,20µM*
Clc1ccc(N=c2ssnc2Cl)cc1,·,?,18µM*,-22%,13µM*
CC(C)COC(=O)NCCOC(=O)Nc1cccc(Cl)c1,-13%[10 µM],10µM*,-6%,-7%,-7%
COc1ccc(Nc2cc(C(=O)NCCCN3CCN(c4ccccc4F)CC3)c3ccccc3n2)c(OC)c1,·,·,5%,7.1µM*[quencher],?
CCNc1ncc2nc(-c3cccs3)c(=O)n(Cc3cccc(OC)c3)c2n1,-25%,·,·,·,·
Cc1csc(NC(=O)CSc2nc3ccccc3s2)n1,11%[10 µM],-10%,-1%,-6%,-7%
O=c1c2c(-c3ccccc3)csc2ncn1/N=C/c1cccc([N+](=O)[O-])c1O,-8%,-16%,-3%,-11%,14µM*
CC(=O)Nc1ccc2nc(NC(=O)COc3ccccc3Cl)sc2c1,-33%,8%,-16%,-20%,?
c1ccc(Nc2cc(-c3ccoc3)ncn2)cc1,-50%,·,·,·,·
CCCCn1cc(S(=O)(=O)c2ccc(F)cc2)c(=O)c2ccccc21,·,·,-5%,-3%,2%
Cc1cccc(C)c1N=C1NN=C(c2ccccc2F)CS1,22%[10 µM],?,8%,-18%,?
COc1ccc(C(=O)CSC#N)cc1OC,?,10%,?,-9%,16µM*
CCOc1ccccc1C(=O)N/N=C/c1c[nH]c2ccccc12,-9%,2%,7%,?,?
CCc1ccc(C2=NN(C(C)=O)C(c3ccco3)C2)cc1 (stereo not given),7%,6%,9%,-12%,?
CC1=C(C(=O)N(C)C)C(c2cccc(Cl)c2)NC(=O)N1 (stereo not given),-4%[10 µM],4µM*,-7%,-2%,-1%
Cc1noc(C)c1-c1nc(NCc2ccccc2)c2ccccc2n1,-93%,·,·,·,·
COc1cc(/C=C2/C(=O)NN(c3cccc(C)c3)C2=O)ccc1OC(=O)c1ccco1,6%[10 µM],1%,?,?,?
Cc1c(N2C(=O)/C(=C\c3ccc(N(C)C)cc3)N(C)C2=S)c(=O)n(-c2ccccc2)n1C,0%[10 µM],9%,4%,-10%,14µM*
O=C1CC2(CCCC2)CC(=O)N1c1ccccc1,11%,-10%,-4%,-8%,-8%
O=C(/C=C/c1ccc(Cl)c([N+](=O)[O-])c1)Nc1ccc(N2CCCC2)c(Cl)c1,·,-2%,6%,?,1µM*
CC1=NN(c2cccc(C(=O)O)c2)C(=O)/C1=C\C=C/c1ccccc1,-20%,?,?,?,7.1µM*
Fc1ccc(Nc2nc(SCc3ccc(Cl)cc3)nc3ccccc23)cc1,·,·,7.9µM*,?,?
FC(F)(F)c1nc2cc3nc4ccccc4[nH]c3cc2n1,14%[10 µM],26%[9.22 µM],?,-30%,5µM*
SMILES,HTT ATP protect,HttQ103 aggreg,Tau FP inhib,Tau fluor cs,Tau ThT inhib
CC1=C(C(=O)Nc2ccccc2)C(c2cccnc2)n2nc(SCc3ccccc3Cl)nc2N1 (stereo not given),·,·,-12%,0%,6%
COc1ccc(N)cc1-n1c(C)ccc1C,38%[10 µM],24%[9.22 µM],?,?,3.2µM*
CCOC(=O)N1CCc2c(sc3c2C(=O)NC(c2cc(OC)c(O)c(OC)c2)N3)C1 (stereo not given),·,·,1%,-16%,11µM*
C/C(=N\NC(=O)c1cccc(N/N=C(\C)c2ccccc2)c1)c1ccccc1,1%[10 µM],-26%,16%,-26%,?
O=C(O)CC1S/C(=N/N=C/c2ccc(-c3ccc(Cl)c([N+](=O)[O-])c3)o2)NC1=O (stereo not given),7%,-6%,0%,-18%,7.1µM*
Cc1ccc(NC(=O)N2CC=C(c3c[nH]c4ccccc34)CC2)cc1Cl,·,·,-10%,14µM*[quencher],6.3µM*
Cc1ccc(C(=O)c2coc3c2C(=O)C(=O)c2ccccc2-3)cc1,15%[10 µM],9%,?,?,2.2µM*
COc1ccc(S(=O)(=O)N2CCC(N3CCN(Cc4ccccc4)C(=O)C3=O)CC2)cc1,·,·,0%,12%,9%
NC(=O)NC(CCC(=O)O)C(=O)O (stereo not given),7%,4%,·,·,·
COc1ccc(N2CCN(c3ccc(-c4nc(-c5ccccc5C)no4)cc3[N+](=O)[O-])CC2)cc1,·,·,-6%,3%,15%
COc1ccccc1NC(=S)N(Cc1ccc(C)cc1)Cc1ccccn1,-35%,25µM*,6%,-13%,-4%
O=[N+]([O-])c1ccc(C2=Nn3c(nnc3-c3ccc(Cl)cc3)SC2)o1,-47%[10 µM],·,·,·,·
CCOc1ccc(Nc2oc(/C=C/c3cccc(OC)c3)nc2C#N)cc1,·,·,4%,-13%,-7%
Cc1nc2sc(C(=O)N(C)c3ccccc3)c(NC(=O)c3ccccc3Cl)c2c(C)c1C,·,·,-3%,-5%,3%
O=C(Nc1ccc(Br)cc1)C(Cc1ccccc1)NS(=O)(=O)c1cccc2nsnc12 (stereo not given),·,·,-15%,-13%,10%
Cc1ccc2c(c1)c1ncnc(N3CCOCC3)c1n2C,-34%,-9%,-5%,-10%,-20%
O=C(O)C(Cl)(c1ccccc1)c1ccccc1,2%[10 µM],·,·,·,·
COc1ccccc1OCC(=O)/C=C1/N(C)c2ccccc2C1(C)C,-158%,?,5%,-13%,?
CC(=O)Nc1ccc2nc(SCCOc3ccccc3Cl)sc2c1,·,·,11µM*,11µM*[quencher],?
CCC(=O)N1CCCc2cc(S(=O)(=O)N3CCC(C(=O)NC4CCC(C)CC4)CC3)ccc21 (stereo not given),·,·,-8%,-15%,-8%
O=C(CSc1ncc(-c2ccccc2)[nH]1)Nc1ccccc1,-10%,19%,12%,?,-13%
O=C(Nc1ccc(N2CCCC2)cc1)C(Cl)c1ccccc1 (stereo not given),-15%,6%,32µM*,?,25µM*
CC(C)(C)c1ccc(-n2nc(C(N)=O)c(O)cc2=O)cc1,-33%,10%,7%,4%,0%

# High-throughput results as filed in PubChem.
